# Tau ThT inhib: inhibitors of human tau fibril formation, thioflavin T binding. Potency, µM (series often up to 57.4 µM), for the others: at the highest dose activity, negative = inhibition, most hits filed as inhibitors. recombinant tau K18 P301L, heparin-induced fibrillization, ThT fluorescence. 270,000 compounds, 2.1% hits. AID 1460. P10636; also: potency is read from the fitted curve at half-maximal effect; nearly all actives have a fitted effect of over 55% in size
#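 ThT emission at 510 nm, taken 1 hr after adding 30 uM dye, quantifies aggregates formed when 20 uM heparin acts on human tau K18 P301L for 6 hr at 37 C.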
# Tau fluor counter: counter-screen for tau fibril formation inhibitors. tau K18 P301L Alexa594 fluorescence, heparin fibrillization. Potency, µM (highest dose often 57.7 µM), for inactives: top-dose activity change, negative = decrease. 280,000 compounds, 0.93% hits; also: potency is read from the fitted curve at half-maximal effect; nearly all actives have a fitted effect of over 55% in size
#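 Human K18 P301L tau (15 uM unlabeled plus 0.24 uM Alexa 594-labeled, final) in 100 mM sodium acetate pH 7 was mixed with compound and 20 uM heparin and incubated 6 hr at 37 C.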
# JMJD2E inh: blocks human JMJD2E demethylase activity | Potency, µM (top dose mostly 57.1 µM), without a hit: top-dose activity change, negative = inhibition, usual class: inhibitors | 230,000 compounds, 1.6% hits | AID 2147 | JMJD2E catalytic domain, FDH-coupled NADH fluorescence (FDH is formaldehyde dehydrogenase) | B2RXH2; active = well fitted inhibition curve with a large enough effect, not every such curve was filed as active; inconclusive = small, poorly fitted or top-dose-only effect, or another doubt; inactive = no such curve, though single readings can be large or run the other way;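 also: potency is read from the fitted curve at half-maximal effect; 0% = wells with enzyme and -100% = buffer wells without enzyme; nearly all actives have a fitted effect of over 50% in size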
# Target sequence (B2RXH2 1-337 limits assumed): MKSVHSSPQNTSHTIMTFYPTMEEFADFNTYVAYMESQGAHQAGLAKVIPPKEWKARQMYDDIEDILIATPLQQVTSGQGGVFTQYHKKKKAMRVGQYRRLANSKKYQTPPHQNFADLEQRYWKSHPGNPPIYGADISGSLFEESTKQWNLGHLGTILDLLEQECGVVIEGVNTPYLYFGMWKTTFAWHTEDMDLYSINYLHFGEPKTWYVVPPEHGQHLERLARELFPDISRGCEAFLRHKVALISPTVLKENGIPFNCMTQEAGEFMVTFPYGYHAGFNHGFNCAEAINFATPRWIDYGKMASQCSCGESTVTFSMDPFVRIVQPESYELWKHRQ
# PNC inhibitor: blocks assembly of the perinucleolar compartment | AID 2417 | PC3M PTB-GFP, PNC prevalence imaging, 16 h; hits give low values | activity change (PNC), negative = inhibition, % at 10 µM | 140,000 compounds, 3.1% hits;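 active = readout at or below -70, meaning at least 70% loss of cells showing the perinucleolar compartment, a nuclear body marking cancer cells; inconclusive = readout between -30 and a set limit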;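 also: plate controls were DMSO wells for no effect and camptothecin positive control wells for full effect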
#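 Compounds are pinned in duplicate onto adhered PC3M cells stably expressing GFP-tagged PTB and incubated 16 h at 37 C. Cells are then fixed, nuclei stained with Hoechst, and PNC-positive cells counted.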
# NPSR antagonist: antagonists of human neuropeptide S receptor cAMP signaling; 220,000 compounds, 1% hits; Potency, µM (highest dose often 38.3 µM), without a hit: at the highest dose activity change, negative = inhibition, actives largely listed as inhibitors; CHO-NPSR cells, cAMP TR-FRET, antagonist mode; AID 1461; also: potency is read from the fitted curve at half-maximal effect; nearly all actives have a fitted effect of over 50% in size
# Target sequence (Q6W5P4 whole entry, looked up): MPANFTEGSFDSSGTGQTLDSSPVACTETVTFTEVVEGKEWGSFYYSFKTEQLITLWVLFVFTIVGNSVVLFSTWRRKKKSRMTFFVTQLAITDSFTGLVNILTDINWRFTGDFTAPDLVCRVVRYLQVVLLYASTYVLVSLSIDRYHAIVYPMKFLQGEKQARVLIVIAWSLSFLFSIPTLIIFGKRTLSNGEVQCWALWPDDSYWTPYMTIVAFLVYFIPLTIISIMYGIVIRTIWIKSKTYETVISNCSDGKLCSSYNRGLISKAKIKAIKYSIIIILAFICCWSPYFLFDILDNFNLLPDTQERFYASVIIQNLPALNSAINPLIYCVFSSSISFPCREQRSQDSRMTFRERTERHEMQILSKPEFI
# Tau fibril FP: tau fibrillization inhibition (FP); P10636; K18 P301L tau heparin fibrillization, Alexa594 FP, 6 h; Potency, µM (highest dose often 57.7 µM), without a hit: at the highest dose activity, negative = inhibition, hits mostly inhibitors; 280,000 compounds, 0.39% hits; also: potency is read from the fitted curve at half-maximal effect; nearly all actives have a fitted effect of over 55% in size
#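 Heparin (20 uM) drove fibril formation of recombinant tau K18 P301L, 15 uM unlabeled with 0.24 uM Alexa 594 label, for 6 hr at 37 C in 100 mM sodium acetate pH 7. Fluorescence polarization (555/632 nm) read 1 hr after 30 uM ThT.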
# An asterisk follows results filed as active; ? = inconclusive; . = not tested or not shown; ! = not confirmed by another sample; [ ] = remark or other dose. Sampled rows, rich in hits. Any-hit rate of the full collection: about 5.1%. Unless noted, calls follow the shape of the dose curve; as a rule, active = well fitted curve in the direction sought with a large enough effect; inconclusive = small, poorly fitted or top-dose-only effect, or another doubt; inactive = no such curve, though single readings can be large; an effect the other way counts as inactive or inconclusive. Unless noted, % is scaled to controls: 0 for no effect and ±100 for the full control effect.
SMILES,Tau ThT inhib,Tau fluor counter,JMJD2E inh,PNC inhibitor,NPSR antagonist,Tau fibril FP
CCOc1ccc(-n2c(N)c(C(=O)NCc3ccco3)sc2=S)cc1,-10%,-21%,-4%,-86*,-16%[46.1 µM],-3%
CCN(CC)S(=O)(=O)c1cc(C(=O)Nc2cccnc2)ccc1Cl,0%,1%,-1%,?,-15%[46.1 µM],10%
O=C(NC1CCCCC1)c1ccc(CSc2nc3cccnc3n2Cc2cccc(F)c2)cc1,-3%,-21%,.,.,.,6%
COc1ccc(NC(=O)C(c2ccccc2)N(C)C(=O)c2ccc(=O)[nH]c2)cc1 (stereo unspecified),-8%,-5%,-3%,?,13%,-3%
COc1ccc(CC2CCOC2=O)cc1 (stereo unspecified),-5%,-1%,5%,-127*,11%[46.1 µM],-4%
S=C(Nc1ccc(Cl)cc1)Nc1cccc2cnccc12,25µM*,?,14µM*,-26,-4%,?
Cc1cccc(-n2nc(C)c(C(=O)Nc3cc(C)ccc3C)c2-n2cccc2)c1,-9%,-8%,.,.,.,6%
CC1=CC(c2ccc(Cl)cc2)n2nc(NS(=O)(=O)c3ccc(C)cc3)nc2N1 (stereo unspecified),?,-12%,?,33,-20%[46.1 µM],-1%
COCCN1C(=O)/C(=C/c2ccc(OCc3ccc(C(=O)O)cc3)c(OC)c2)SC1=Nc1ccccc1,?,18%,-4%,39,13µM*,15%
COC(=O)CCC(=O)OC1(C)C(=O)C2=CN(CCN3CCOCC3)C(c3ccc(OC)cc3)=CC2=C(Br)C1=O (stereo unspecified),7.1µM*!,-2%[11.6 µM],?,.,-14%,?
CCOc1ccc(-n2c(SCC(=O)Nc3cccc(Cl)c3)nc3c(oc4ccccc43)c2=O)cc1,-10%,-21%,.,.,.,-15%
Cc1onc(-c2ccccc2Cl)c1C(=O)Nc1nnc(-c2cccc([N+](=O)[O-])c2)s1,-14%,-18%,-4%,-108*,-13%[46.1 µM],7%
Cc1ccc(NC(=O)Cn2c(SCc3cccc(F)c3)nc3ccncc32)c(C)c1,-9%,-9%,.,.,.,-11%
COC(=O)Cc1nnc(NC(=O)C(C)C)s1,7%,4%,-5%,?,-12%[46.1 µM],0%
CCCCN(CC)CCCNC(=O)CC1Oc2ccccc2NC1=O (stereo unspecified),-15%,-8%,5%,-109*,-2%[46.1 µM],2%
CCOC(=O)c1cnc2ccc(C)cc2c1Nc1ccc(N(CC)CC)cc1,13µM*,?,.,.,.,?
COc1ccc(-c2cc(-c3ccccc3O)[nH]n2)cc1OC,?,?,-3%,?,-26%[46.1 µM],?
CCc1nc2ccc(C(=O)NCCc3ccc(SC)cc3)cc2nc1CC,-15%,-10%,.,.,.,-17%
N#C/C(=C/c1ccc(N2CCCCC2)o1)C(=O)Nc1ccc(Cl)cc1,?,-12%,2%,-123*,-7%[46.1 µM],11%
CC1=NN(c2ccccc2)C(=O)C1N=Nc1ccc(S(N)(=O)=O)cc1 (stereo unspecified),?,-22%,-14%,.,2%,-8%
CC1(C)CC(=O)C(C=Nc2ccc(C(=O)c3ccccc3)cc2N=CC2=C(O)CC(C)(C)CC2=O)=C(O)C1,?,-6%,20µM*,.,1%,-3%
N#Cc1nc(COc2ccc(Cl)cc2)oc1N1CCCCCC1,-19%,-18%,-6%,?,?,-2%
Cc1cc(C)cc(OCC(=O)NCC2CCCO2)c1 (stereo unspecified),-3%,-5%,2%,64,-6%[46.1 µM],-4%
O=C(NC1CCCCC1)C(c1ccc2ncccc2c1)N(Cc1ccc(F)cc1)C(=O)c1ccc2c(c1)OCCO2 (stereo unspecified),-7%,3%,0%,-8,13µM*,6%
Fc1ccccc1-c1nc(-c2ccccc2)no1,-8%,-9%,0%,-100*,-5%[46.1 µM],-6%
SMILES,Tau ThT inhib,Tau fluor counter,JMJD2E inh,PNC inhibitor,NPSR antagonist,Tau fibril FP
CC[n+]1c(/C=C/c2c[nH]c3ccccc23)ccc2cc(C)ccc21,2µM*,1.3µM*[fluorescent],-11%,.,13µM*,?
CCCc1ccc(OCC(=O)Nc2scc(-c3cccs3)c2C(=O)OC)cc1,22µM*,-23%,.,.,.,?
COc1ccc(NC(=O)C2CCN(C3=NS(=O)(=O)C(c4ccc(C)c(C)c4)=C3C)CC2)cc1OC,-5%,9%,.,.,.,-2%
CCOc1ccc(CCNC(=O)c2c(C)oc3ncn(CC(C)C)c(=O)c23)cc1,?,-29%,.,.,.,5%
N#CC1=C2SCN(Cc3ccccc3)CN2C(=O)CC1c1ccccc1F (stereo unspecified),?,-16%,-8%,-9,-5%[46.1 µM],?
CCOc1ccc(-c2nn(-c3ccccc3)cc2C2NC(=O)NC(C)=C2C(=O)OC(C)C)cc1C (stereo unspecified),-12%,-18%,.,.,.,2%
Nc1nc(CN2CCN(Cc3ccc4c(c3)OCO4)CC2)nc(Nc2ccccc2)n1,-1%,7%,-10%,-129*,-2%[46.1 µM],5%
NC(=O)COc1ccc(=O)n(-c2ccccc2)n1,-6%,-4%,-1%,1,?,-2%
N#Cc1nc(-c2cccs2)oc1NCc1ccc(Cl)cc1,-10%,18µM*[quencher],?,?,-22%[46.1 µM],?
CC(=O)c1cc(NC(=O)c2ccccc2)c(=O)oc1C,28µM*,-14%,?,.,4%,?
O=C(COC(=O)CCN1C(=O)/C(=C\C=C\c2ccccc2)SC1=S)Nc1cc(F)ccc1F,6.3µM*,?,-16%,.,-48%,1%
Cc1ccc(C=C2C(=O)c3ccccc3C2=O)o1,8.9µM*,4%,-1%,-23,3%,?
COc1ccc(NC(=O)CN2CCCN(S(=O)(=O)c3ccc(Br)cc3)CC2)c(OC)c1,?,-27%,.,.,.,7%
CCCCN(C)S(=O)(=O)c1ccc(C(=O)N=c2sc3cc(NC(C)=O)ccc3n2C)cc1,12%,4%,?,-94*,4%,7%
CCOC(=O)c1sc(NC(=O)c2cccc(S(=O)(=O)N3c4ccccc4CC3C)c2)cc1C (stereo unspecified),8%,4%,2%,-95*,-46%,-8%
CCCOC(=O)c1c(NC(=O)CCCn2nc([N+](=O)[O-])cc2C)sc(C(=O)OC)c1C,-18%,-29%,-6%,-119*,-16%,6%
COc1ccc(C(=O)/C=C/c2ccc(OC)c(O)c2)c(F)c1,1%,-2%,-4%,-25,-22%[46.1 µM],-4%
O=[N+]([O-])c1cccnc1N1CCC(c2cc(-c3cccc(C(F)(F)F)c3)n[nH]2)CC1,14µM*,?,-1%,-17,?,-9%

# Compound activity deposited in PubChem by National Center for Advancing Translational Sciences (NCATS).
